Experimental data taken from PubChem BioAssay (EPA / NIEHS).
Inconclusive results are not listed. Calls of active or inactive are those of the source. How the source made its calls: active means hit-call score of the fitted dose curve at least 0.9, where 1 is the maximum; inconclusive means response in the unintended direction; inactive means score below 0.9.

Target: human CYP2C9, CYP2C9 (gene 1559) (UniProt P11712)
Test: NVS_ADME_hCYP2C9: NovaScreen (NVS) CYP450-related Enzyme Activity (ADME) Assay for human CYP2C9 (AID 2283108)
Method in brief: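 Fluorescence readout of CYP2C9 activity (SF9-expressed human enzyme) at 0.75 h. The primary screen used 10 uM in duplicate, with concentration-response follow-up for actives; acetonitrile was the negative control.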

Chain of human CYP2C9, CYP2C9 (gene 1559) (P11712 whole entry, looked up): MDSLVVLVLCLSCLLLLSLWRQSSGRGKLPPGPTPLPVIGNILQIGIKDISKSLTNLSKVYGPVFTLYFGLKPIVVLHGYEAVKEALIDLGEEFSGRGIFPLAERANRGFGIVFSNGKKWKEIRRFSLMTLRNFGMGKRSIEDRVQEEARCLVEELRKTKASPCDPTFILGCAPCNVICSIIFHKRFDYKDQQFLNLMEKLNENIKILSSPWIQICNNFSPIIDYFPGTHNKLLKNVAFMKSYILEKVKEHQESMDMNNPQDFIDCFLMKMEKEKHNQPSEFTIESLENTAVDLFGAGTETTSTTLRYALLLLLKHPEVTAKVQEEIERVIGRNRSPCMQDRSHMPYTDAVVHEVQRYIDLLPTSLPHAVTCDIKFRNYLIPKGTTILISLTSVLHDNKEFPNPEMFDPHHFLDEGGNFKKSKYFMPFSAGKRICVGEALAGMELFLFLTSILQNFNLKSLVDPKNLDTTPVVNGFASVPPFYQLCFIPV

Compound | AC50
CCC12COCN1COC2 | 3.73 µM (active)
CCNS(=O)(=O)C(F)(F)C(F)(F)C(F)(F)C(F)(F)C(F)(F)C(F)(F)C(F)(F)C(F)(F)F | 0.226 µM (active)
ClCCOCCCl | 15 µM (active)
CS(=O)(=O)NC(=O)c1cc(Oc2ccc(C(F)(F)F)cc2Cl)ccc1[N+](=O)[O-] | 6.1 µM (active)

Target: human CYP4F12, CYP4F12 (gene 66002) (UniProt Q9HCS2)
Sequence (Q9HCS2 whole entry, looked up): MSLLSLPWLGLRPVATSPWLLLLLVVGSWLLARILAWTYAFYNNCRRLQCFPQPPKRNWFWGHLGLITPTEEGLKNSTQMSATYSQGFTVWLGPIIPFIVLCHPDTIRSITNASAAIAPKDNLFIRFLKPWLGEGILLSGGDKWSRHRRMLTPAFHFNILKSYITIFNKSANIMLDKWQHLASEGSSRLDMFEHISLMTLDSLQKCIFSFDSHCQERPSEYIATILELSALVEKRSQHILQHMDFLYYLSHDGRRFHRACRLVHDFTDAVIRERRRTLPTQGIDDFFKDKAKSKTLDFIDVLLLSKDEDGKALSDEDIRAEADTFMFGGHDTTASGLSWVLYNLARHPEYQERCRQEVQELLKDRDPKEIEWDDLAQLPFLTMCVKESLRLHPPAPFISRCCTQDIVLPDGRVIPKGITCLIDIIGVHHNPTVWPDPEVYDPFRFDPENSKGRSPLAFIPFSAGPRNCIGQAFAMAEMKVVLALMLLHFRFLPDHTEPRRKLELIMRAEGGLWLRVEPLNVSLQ
Test: NVS_ADME_hCYP4F12: NovaScreen (NVS) CYP450-related Enzyme Activity (ADME) Assay for human CYP4F12 (AID 2283111)
Method in brief: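 Recombinant enzyme with a fluorescent substrate, signal read at 0.5 h post-dose; activity loss analysed relative to acetonitrile. Compounds first run in duplicate at 10 uM, with follow-up concentration-response testing of actives.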

Compound | AC50 | outcome
CCN(CC)N=O | 6.21 µM (active) | 
Cc1ccc([N+](=O)[O-])cc1 |  | inactive
Clc1ccccc1Cl | 1.91 µM (active) | 

Target: Cytochrome P450 2C19 (Homo sapiens) (UniProt P33261)
Test: NVS_ADME_hCYP2C19: NovaScreen (NVS) CYP450-related Enzyme Activity (ADME) Assay for human CYP2C19 (AID 2283113);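 further: potency for inhibition seen as loss of fluorescent signal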
Method in brief: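 Fluorescence intensity was measured 1 hour after chemicals were added to insect-cell-derived recombinant CYP2C19 with fluorogenic substrate. Decreased signal versus acetonitrile control was taken as reduced enzyme activity; initial testing used 10 uM in duplicate.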

Compound | AC50
Nc1ccc(Cc2ccc(N)cc2)cc1 | 14.4 µM (active)
CCNS(=O)(=O)C(F)(F)C(F)(F)C(F)(F)C(F)(F)C(F)(F)C(F)(F)C(F)(F)C(F)(F)F | 9.65 µM (active)
Clc1ccc(C(c2ccc(Cl)cc2)C(Cl)Cl)cc1 | 4.79 µM (active)
Nc1ccc([N+](=O)[O-])cc1 | 6.15 µM (active)
C[C@]12C=CC3=C4CCC(=O)C=C4CC[C@H]3[C@@H]1CC[C@@H]2O | 5.75 µM (active)
CO[C@@H]1[C@H](OC(=O)NC(=O)CCl)CC[C@]2(CO2)[C@H]1[C@@]1(C)O[C@@H]1CC=C(C)C | 2.21 µM (active)
